Assay results reported in PMC7862700, “An all-to-all approach to the identification of sequence-specific readers for epigenetic DNA modifications on cytosine”.

Legend:
Assay in all cases: DAPPL (digital affinity profiling via proximity ligation, sequencing); 10 mM Tris-HCl pH 7.5, 50 mM NaCl, 1 mM DTT, 4% glycerol, room temperature, 30 min; GST-TFs on glutathione beads, 16-mer random dsDNA library, 0.1% formaldehyde crosslink after washing; high values mean tight binding
Settings in all cases: protein: recombinant; tags: N-terminal GST; dsDNA, one strand shown
[1] = target: T1, FEV (Homo sapiens, UniProt Q99581 1-238)
T1 sequence: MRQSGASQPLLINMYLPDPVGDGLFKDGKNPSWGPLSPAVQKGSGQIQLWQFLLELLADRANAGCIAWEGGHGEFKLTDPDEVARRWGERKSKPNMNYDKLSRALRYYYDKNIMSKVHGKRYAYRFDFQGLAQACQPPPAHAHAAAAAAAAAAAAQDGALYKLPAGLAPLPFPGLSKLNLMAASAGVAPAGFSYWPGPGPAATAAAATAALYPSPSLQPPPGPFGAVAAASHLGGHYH
Summary of the method: (§1)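 A tag-only sample was pooled with DNA-barcoded human transcription factors that had been expressed in yeast as GST fusions and captured on glutathione beads. The pools were incubated for 30 min at room temperature with 200 nmole of a random double-stranded 16-mer DNA library in Tris/NaCl/DTT/glycerol buffer, then washed, crosslinked with 0.1% formaldehyde, proximity-ligated (BsaI/T4 ligase, 1 h, 37 °C), PCR-amplified and sequenced on an Illumina NextSeq500. Binding signal is each hexamer's read frequency for a factor divided by its frequency for the tag-only sample.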

[2] = target: ETV5 (Homo sapiens, UniProt P41161 1-510)
ETV5, sequence (P41161 whole entry): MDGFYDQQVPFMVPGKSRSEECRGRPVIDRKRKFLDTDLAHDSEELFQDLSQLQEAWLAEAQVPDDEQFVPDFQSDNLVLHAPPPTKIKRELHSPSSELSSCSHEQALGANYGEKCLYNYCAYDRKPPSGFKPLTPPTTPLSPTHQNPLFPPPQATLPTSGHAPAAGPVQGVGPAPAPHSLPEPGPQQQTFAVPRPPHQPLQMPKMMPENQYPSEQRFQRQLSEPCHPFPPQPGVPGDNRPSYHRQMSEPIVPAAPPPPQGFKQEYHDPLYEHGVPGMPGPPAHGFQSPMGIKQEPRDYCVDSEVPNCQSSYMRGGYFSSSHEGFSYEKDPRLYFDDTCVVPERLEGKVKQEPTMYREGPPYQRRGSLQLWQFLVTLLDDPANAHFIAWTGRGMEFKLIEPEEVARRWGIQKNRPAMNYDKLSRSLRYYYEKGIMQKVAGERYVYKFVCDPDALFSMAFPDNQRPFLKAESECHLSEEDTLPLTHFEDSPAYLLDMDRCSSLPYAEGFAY
Summary of the method: as §1

[3] = target: T2, SPIC (Homo sapiens, UniProt Q8N5J4 1-248)
T2 sequence: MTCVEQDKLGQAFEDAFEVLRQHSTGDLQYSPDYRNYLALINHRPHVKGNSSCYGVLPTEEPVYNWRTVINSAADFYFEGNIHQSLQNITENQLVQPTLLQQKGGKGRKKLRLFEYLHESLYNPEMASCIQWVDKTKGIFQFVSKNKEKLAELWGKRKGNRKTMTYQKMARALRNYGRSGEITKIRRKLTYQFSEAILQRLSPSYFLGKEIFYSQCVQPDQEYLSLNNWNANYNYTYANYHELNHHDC
Summary of the method: as §1

[4] = target: ELF4 (Homo sapiens, UniProt Q99607 1-663)
ELF4, sequence (Q99607 whole entry): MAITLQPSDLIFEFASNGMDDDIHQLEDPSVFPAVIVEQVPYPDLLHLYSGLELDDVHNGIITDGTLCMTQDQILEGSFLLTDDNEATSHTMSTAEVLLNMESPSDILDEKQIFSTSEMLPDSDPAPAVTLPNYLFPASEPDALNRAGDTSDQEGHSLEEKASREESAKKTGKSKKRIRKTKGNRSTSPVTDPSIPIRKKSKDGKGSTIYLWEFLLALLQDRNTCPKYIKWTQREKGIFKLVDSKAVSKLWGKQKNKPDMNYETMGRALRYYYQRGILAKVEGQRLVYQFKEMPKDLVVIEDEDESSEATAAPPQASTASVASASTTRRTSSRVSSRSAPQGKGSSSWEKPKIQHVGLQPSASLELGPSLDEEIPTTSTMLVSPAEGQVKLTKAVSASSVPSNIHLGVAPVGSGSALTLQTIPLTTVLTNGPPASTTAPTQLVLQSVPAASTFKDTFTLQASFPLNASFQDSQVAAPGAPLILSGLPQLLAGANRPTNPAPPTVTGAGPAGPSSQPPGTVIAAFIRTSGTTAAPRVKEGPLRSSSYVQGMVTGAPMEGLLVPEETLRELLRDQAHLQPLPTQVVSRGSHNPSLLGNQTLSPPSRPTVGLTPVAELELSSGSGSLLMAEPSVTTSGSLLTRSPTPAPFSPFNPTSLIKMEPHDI
Summary of the method: as §1

[5] = target: T3, ELK4 (Homo sapiens, UniProt P28324-2 1-405)
T3 sequence: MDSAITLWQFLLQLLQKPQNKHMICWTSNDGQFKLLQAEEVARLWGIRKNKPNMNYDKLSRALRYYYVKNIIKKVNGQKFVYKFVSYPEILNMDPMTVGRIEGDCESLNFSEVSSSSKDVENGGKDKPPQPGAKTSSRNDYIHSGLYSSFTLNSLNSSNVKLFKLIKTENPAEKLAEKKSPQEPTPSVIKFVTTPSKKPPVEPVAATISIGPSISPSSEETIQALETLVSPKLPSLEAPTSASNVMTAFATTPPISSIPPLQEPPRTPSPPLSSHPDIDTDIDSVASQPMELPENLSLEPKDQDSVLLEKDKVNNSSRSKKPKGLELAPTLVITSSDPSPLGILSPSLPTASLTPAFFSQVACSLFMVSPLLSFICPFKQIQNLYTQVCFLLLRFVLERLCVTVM
Summary of the method: as §1

[6] = target: T4, ETV2 (Homo sapiens, UniProt O00321 1-342)
T4 sequence: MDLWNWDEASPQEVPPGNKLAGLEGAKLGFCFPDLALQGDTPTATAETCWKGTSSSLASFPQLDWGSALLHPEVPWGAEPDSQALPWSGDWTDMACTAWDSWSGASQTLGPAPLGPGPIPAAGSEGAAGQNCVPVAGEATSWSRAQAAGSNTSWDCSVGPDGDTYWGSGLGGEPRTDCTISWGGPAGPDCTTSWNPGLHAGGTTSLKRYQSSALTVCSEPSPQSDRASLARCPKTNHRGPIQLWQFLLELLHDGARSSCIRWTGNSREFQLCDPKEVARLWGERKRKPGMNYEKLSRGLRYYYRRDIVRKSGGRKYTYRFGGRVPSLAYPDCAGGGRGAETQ
Summary of the method: as §1

[7] = target: T5, ELF3 (Homo sapiens, UniProt P78545 1-371)
T5 sequence: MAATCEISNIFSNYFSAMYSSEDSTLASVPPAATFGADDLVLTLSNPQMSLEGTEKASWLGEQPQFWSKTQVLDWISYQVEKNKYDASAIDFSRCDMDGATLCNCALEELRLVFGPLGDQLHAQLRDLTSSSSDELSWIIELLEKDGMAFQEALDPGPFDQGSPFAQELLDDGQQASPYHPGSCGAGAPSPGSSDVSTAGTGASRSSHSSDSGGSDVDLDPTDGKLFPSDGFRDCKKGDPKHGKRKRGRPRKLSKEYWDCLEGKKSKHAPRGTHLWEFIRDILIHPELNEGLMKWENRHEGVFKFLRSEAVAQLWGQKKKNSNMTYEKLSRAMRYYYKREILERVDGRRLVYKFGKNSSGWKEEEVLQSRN
Summary of the method: as §1

[8] = target: ETV1 (Homo sapiens, UniProt P50549 1-477)
ETV1, sequence (P50549 whole entry): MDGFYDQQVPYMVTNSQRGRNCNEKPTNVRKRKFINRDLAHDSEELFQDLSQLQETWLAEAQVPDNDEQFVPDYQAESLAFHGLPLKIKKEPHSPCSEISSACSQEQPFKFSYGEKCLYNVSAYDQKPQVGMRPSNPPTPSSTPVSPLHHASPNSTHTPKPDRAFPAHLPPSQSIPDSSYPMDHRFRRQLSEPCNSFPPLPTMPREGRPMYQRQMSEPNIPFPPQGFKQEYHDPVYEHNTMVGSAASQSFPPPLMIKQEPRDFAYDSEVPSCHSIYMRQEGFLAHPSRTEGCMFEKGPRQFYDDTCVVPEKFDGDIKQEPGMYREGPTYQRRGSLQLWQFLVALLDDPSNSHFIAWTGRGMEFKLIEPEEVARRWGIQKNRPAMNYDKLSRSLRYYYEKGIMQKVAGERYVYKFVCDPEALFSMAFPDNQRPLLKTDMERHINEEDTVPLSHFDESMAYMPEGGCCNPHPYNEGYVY
Summary of the method: as §1

[9] = target: T6, ERF (Homo sapiens, UniProt P50548 1-548)
T6 sequence: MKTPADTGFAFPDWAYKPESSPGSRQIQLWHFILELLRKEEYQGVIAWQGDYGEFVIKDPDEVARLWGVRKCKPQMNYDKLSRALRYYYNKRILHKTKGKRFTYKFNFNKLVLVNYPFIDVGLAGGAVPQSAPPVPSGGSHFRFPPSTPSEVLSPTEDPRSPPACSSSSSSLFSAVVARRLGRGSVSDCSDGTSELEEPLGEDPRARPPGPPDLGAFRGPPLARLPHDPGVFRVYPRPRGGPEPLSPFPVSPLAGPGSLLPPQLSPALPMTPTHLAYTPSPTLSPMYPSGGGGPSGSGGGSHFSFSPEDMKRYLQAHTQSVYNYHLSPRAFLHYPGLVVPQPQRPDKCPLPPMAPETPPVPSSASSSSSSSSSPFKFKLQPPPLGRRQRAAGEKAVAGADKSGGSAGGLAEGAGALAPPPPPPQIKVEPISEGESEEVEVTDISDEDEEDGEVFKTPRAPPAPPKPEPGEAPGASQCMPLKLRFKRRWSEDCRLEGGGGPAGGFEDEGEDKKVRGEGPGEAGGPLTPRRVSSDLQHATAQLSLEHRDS
Summary of the method: as §1

[10] = target: T7, ETV3L (Homo sapiens, UniProt Q6ZN32 1-361)
T7 sequence: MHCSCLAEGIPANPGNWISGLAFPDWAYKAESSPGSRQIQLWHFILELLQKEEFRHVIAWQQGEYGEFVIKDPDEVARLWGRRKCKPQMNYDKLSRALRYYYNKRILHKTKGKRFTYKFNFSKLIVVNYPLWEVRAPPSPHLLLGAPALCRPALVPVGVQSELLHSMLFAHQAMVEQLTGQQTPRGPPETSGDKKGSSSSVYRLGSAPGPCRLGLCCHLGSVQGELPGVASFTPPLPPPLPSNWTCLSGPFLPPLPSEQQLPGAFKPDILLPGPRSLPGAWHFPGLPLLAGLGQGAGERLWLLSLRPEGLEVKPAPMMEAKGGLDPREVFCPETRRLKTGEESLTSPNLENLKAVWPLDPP
Summary of the method: as §1

[11] = target: T8, ETS2 (Homo sapiens, UniProt P15036 1-469)
T8 sequence: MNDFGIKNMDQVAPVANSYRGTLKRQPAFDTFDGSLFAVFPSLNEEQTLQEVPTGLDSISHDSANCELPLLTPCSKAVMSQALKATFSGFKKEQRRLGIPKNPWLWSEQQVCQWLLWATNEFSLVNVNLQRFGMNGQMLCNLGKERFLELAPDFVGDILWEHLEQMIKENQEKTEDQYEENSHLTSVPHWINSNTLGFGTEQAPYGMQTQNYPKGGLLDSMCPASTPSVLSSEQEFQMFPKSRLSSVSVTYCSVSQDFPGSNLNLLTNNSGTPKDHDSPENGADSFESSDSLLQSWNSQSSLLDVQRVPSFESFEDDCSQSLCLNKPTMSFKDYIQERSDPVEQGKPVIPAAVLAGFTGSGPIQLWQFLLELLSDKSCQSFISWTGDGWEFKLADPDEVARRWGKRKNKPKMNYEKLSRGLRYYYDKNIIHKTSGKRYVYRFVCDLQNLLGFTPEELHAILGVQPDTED
Summary of the method: as §1

[12] = target: T9, SPDEF (Homo sapiens, UniProt O95238 1-335)
T9 sequence: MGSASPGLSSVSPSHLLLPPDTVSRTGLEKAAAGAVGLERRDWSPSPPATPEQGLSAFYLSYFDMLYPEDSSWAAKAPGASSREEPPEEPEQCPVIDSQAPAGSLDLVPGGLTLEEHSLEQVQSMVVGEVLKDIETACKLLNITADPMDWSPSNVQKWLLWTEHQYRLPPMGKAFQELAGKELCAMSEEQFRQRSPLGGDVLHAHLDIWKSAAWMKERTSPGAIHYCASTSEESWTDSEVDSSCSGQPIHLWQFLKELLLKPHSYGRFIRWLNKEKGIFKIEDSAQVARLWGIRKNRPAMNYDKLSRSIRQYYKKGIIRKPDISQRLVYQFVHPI
Summary of the method: as §1

[13] = target: T10, ETV7 (Homo sapiens, UniProt Q9Y603 1-341)
T10 sequence: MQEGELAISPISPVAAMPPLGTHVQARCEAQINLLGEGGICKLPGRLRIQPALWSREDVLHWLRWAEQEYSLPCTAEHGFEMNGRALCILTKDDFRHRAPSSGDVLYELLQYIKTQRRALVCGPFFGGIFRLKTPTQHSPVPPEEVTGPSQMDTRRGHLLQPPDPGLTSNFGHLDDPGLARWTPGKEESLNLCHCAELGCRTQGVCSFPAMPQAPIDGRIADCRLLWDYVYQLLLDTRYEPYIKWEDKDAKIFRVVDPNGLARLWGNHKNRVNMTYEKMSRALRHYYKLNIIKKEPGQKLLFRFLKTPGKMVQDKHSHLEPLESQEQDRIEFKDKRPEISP
Summary of the method: as §1

[14] = target: T11, ELF5 (Homo sapiens, UniProt Q9UKW6-2 1-255)
T11 sequence: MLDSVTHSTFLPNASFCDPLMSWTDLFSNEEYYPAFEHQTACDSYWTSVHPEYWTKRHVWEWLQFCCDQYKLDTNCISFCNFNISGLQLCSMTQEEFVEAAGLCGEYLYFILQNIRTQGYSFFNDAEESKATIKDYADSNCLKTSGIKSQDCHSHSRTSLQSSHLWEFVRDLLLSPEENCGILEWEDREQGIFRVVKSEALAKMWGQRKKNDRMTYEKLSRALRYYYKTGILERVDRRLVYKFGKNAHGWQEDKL
Summary of the method: as §1

[15] = target: T12, ETV3 (Homo sapiens, UniProt P41162-2 1-143)
T12 sequence: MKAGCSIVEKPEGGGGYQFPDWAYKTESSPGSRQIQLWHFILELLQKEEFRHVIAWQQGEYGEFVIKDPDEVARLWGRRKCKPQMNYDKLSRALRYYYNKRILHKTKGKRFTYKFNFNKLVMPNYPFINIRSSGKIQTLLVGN
Summary of the method: as §1

[16] = target: ETV6 (Homo sapiens, UniProt P41212 1-452)
ETV6, sequence (P41212 whole entry): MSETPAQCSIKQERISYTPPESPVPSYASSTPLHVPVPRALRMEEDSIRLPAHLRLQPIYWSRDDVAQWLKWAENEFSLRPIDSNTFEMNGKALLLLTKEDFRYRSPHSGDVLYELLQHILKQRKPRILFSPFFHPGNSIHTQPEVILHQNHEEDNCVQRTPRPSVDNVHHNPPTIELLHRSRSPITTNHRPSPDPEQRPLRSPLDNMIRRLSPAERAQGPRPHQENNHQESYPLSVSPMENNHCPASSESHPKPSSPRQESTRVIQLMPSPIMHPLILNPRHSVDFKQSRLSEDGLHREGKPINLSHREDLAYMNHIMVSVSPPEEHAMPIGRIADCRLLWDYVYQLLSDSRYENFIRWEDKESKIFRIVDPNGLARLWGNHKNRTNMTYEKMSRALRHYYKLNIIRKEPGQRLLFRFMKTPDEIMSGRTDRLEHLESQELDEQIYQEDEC
Summary of the method: as §1

Sequence	binding signal [1]	binding signal [2]	binding signal [3]	binding signal [4]	binding signal [5]	binding signal [6]	binding signal [7]	binding signal [8]	binding signal [9]	binding signal [10]	binding signal [11]	binding signal [12]	binding signal [13]	binding signal [14]	binding signal [15]	binding signal [16]
GTCCCT	1.28 fold enrichment (6-mer frequency, TF over GST control)	1.18 fold enrichment (6-mer frequency, TF over GST control)	1.29 fold enrichment (6-mer frequency, TF over GST control)	1.31 fold enrichment (6-mer frequency, TF over GST control)	1.27 fold enrichment (6-mer frequency, TF over GST control)	1.22 fold enrichment (6-mer frequency, TF over GST control)	1.23 fold enrichment (6-mer frequency, TF over GST control)	1.26 fold enrichment (6-mer frequency, TF over GST control)	1.22 fold enrichment (6-mer frequency, TF over GST control)	1.16 fold enrichment (6-mer frequency, TF over GST control)	1.31 fold enrichment (6-mer frequency, TF over GST control)	1.37 fold enrichment (6-mer frequency, TF over GST control)	1.22 fold enrichment (6-mer frequency, TF over GST control)	1.23 fold enrichment (6-mer frequency, TF over GST control)	1.26 fold enrichment (6-mer frequency, TF over GST control)	1.21 fold enrichment (6-mer frequency, TF over GST control)
CACCCC	1.22 fold enrichment (6-mer frequency, TF over GST control)	1.18 fold enrichment (6-mer frequency, TF over GST control)	1.41 fold enrichment (6-mer frequency, TF over GST control)	1.18 fold enrichment (6-mer frequency, TF over GST control)	1.47 fold enrichment (6-mer frequency, TF over GST control)	1.13 fold enrichment (6-mer frequency, TF over GST control)	1.11 fold enrichment (6-mer frequency, TF over GST control)	1.28 fold enrichment (6-mer frequency, TF over GST control)	1.36 fold enrichment (6-mer frequency, TF over GST control)	1.34 fold enrichment (6-mer frequency, TF over GST control)	1.22 fold enrichment (6-mer frequency, TF over GST control)	1.24 fold enrichment (6-mer frequency, TF over GST control)	1.11 fold enrichment (6-mer frequency, TF over GST control)	1.16 fold enrichment (6-mer frequency, TF over GST control)	1.27 fold enrichment (6-mer frequency, TF over GST control)	1.14 fold enrichment (6-mer frequency, TF over GST control)
